The record followed here is PubChem BioAssay (NCI).

About 83,000 compounds went through this panel and 20% of them were active in at least one assay; those are over-represented in the sample as a whole.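 A percent growth of 40 corresponds to 60% growth inhibition; 0 means no net growth; -100 means all cells died. Active threshold: below 10.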 Values without a mark were called inactive. Active and inactive are the calls of the source.

Test systems include SR leukemia; OVCAR-8 ovarian; OVCAR-5 ovarian; OVCAR-4 ovarian; SK-OV-3 ovarian; IGROV1 ovarian; OVCAR-3 ovarian; HS 578T breast; NCI/ADR-RES ovarian; T-47D breast; BT-549 breast; MDA-MB-435 melanoma; SW-620 colon; MCF7 breast; KM12 colon; HCT-116 colon; HCC-2998 colon.
Experiment in all cases: NCI-60 one-dose screen, 48 h (100 = growth as untreated, 0 = no growth, -100 = all killed)
Holding throughout (conditions): 10 µM unless noted

As for `CCCCCCCCCCCCCCCCCC1=NCCN1C(=O)OCCO`, the growth in the experiment on SR leukemia was -10.5% (active); in the experiment with OVCAR-8 ovarian, 19.3%; in the experiment on OVCAR-5 ovarian it was 68.1%; with OVCAR-4 ovarian, 28.2%; in the experiment on SK-OV-3 ovarian it was 61.7%; with IGROV1 ovarian it was -35.3% (active). Moreover, the growth in the experiment on OVCAR-3 ovarian was 76%; in the experiment on HS 578T breast, 11.6%; in the experiment on NCI/ADR-RES ovarian, 51.4%; with T-47D breast, 57.3%; in the experiment on BT-549 breast, 113%; in the experiment on MDA-MB-435 melanoma it was -21.2% (active). For the same molecule, the growth in the experiment with SW-620 colon was -76.8% (active); in the experiment with MCF7 breast, -45.6% (active); in the experiment on KM12 colon, 21.4%.
Consider `COc1ccc(/C=C2\COc3ccc(O)c(O)c3C2=O)c(OC)c1`, for which the growth with SR leukemia is 18.9%; with OVCAR-8 ovarian, 41.5%; in the experiment with OVCAR-5 ovarian, 74.1%; in the experiment on OVCAR-4 ovarian it was 47.3%; with SK-OV-3 ovarian, 72.7%; with IGROV1 ovarian it was 31.3%. Moreover, the growth was 29.4% with OVCAR-3 ovarian; 65.5% with HS 578T breast; 57.8% in the experiment on NCI/ADR-RES ovarian; 48% in the experiment on T-47D breast; 57.8% in the experiment on BT-549 breast; 21% in the experiment with MDA-MB-435 melanoma. The growth is 64% with SW-620 colon; 31.2% with MCF7 breast; 59.4% in the experiment on HCT-116 colon; 104% in the experiment with HCC-2998 colon; 45% in the experiment with KM12 colon.
In the case of `CN(C)CCC(O)(Cc1ccccc1)c1ccccc1` (stereo unspecified), the growth is 102% in the experiment with SR leukemia; 105% with OVCAR-8 ovarian; 103% in the experiment on OVCAR-5 ovarian; 110% with OVCAR-4 ovarian; 99.6% with SK-OV-3 ovarian; 113% in the experiment on IGROV1 ovarian. Also, the growth with HS 578T breast is 99.8%; in the experiment on NCI/ADR-RES ovarian, 109%; with T-47D breast, 96.4%; in the experiment on MDA-MB-435 melanoma, 91.8%; with SW-620 colon, 114%; in the experiment with MCF7 breast, 110%. In addition, the growth with HCT-116 colon is 103%; in the experiment on HCC-2998 colon, 87%.
For `Cc1[nH]c(-c2nc3ccccc3[nH]2)c(C)c1C(=O)N1CCOCC1`, the growth in the experiment with SR leukemia was 98.6%; in the experiment with OVCAR-8 ovarian, 106%; in the experiment with OVCAR-5 ovarian, 98%; with OVCAR-4 ovarian, 99.8%; in the experiment with IGROV1 ovarian it was 99.4%; in the experiment with OVCAR-3 ovarian it was 103%. The growth is 90.4% with HS 578T breast; 101% in the experiment on NCI/ADR-RES ovarian; 99.1% with T-47D breast; 99% in the experiment on BT-549 breast; 99.7% in the experiment with MDA-MB-435 melanoma; 96.3% in the experiment on SW-620 colon. The growth in the experiment on MCF7 breast is 93.3%; in the experiment on HCT-116 colon it was 101%; with HCC-2998 colon, 97.9%.
On to `COc1ccc(/C(C)=C(\c2ccc(Cl)cc2)c2ccc(OCCN3CCCCC3)cc2)cc1F`, for which the growth is -25.2% (active) in the experiment on SR leukemia; 59.5% in the experiment on OVCAR-8 ovarian; 51.5% with OVCAR-5 ovarian; 29.1% with OVCAR-4 ovarian; 63% with SK-OV-3 ovarian; 46.2% in the experiment on IGROV1 ovarian. For the same molecule, the growth with OVCAR-3 ovarian is 51%; with HS 578T breast, 35%; in the experiment with NCI/ADR-RES ovarian, 63%; with T-47D breast it was 47.4%; in the experiment with BT-549 breast, 60.7%; with MDA-MB-435 melanoma it was 37%. For the same molecule, the growth is 22.1% in the experiment with SW-620 colon; 15% in the experiment with MCF7 breast; 19.7% with HCT-116 colon; 25.2% in the experiment with HCC-2998 colon; 18.7% with KM12 colon.
Take `Cl.[Pt].[c-]1ccccc1-c1ccccn1.c1ccc(P(c2ccccc2)C([PH+](c2ccccc2)c2ccccc2)[PH+](c2ccccc2)c2ccccc2)cc1`: the growth in the experiment with SR leukemia is 20.4%; with OVCAR-8 ovarian, 15.6%; with OVCAR-5 ovarian, 22.7%; with OVCAR-4 ovarian, 21.3%; in the experiment with IGROV1 ovarian, 17.2%; in the experiment with OVCAR-3 ovarian, 11.6%. The growth with HS 578T breast was 7.92% (active); with NCI/ADR-RES ovarian, 60.7%; in the experiment on T-47D breast, 27.8%; in the experiment on BT-549 breast it was 27%; with MDA-MB-435 melanoma, 4.42% (active); in the experiment on SW-620 colon, 13.6%. The growth is 3.15% (active) in the experiment with MCF7 breast, 7.37% (active) in the experiment with HCT-116 colon, 24.9% in the experiment on HCC-2998 colon and 5.04% (active) in the experiment with KM12 colon.
Consider `CCOC(=O)C1=C(C)NC(SCc2nnc(-c3ccc(Cl)cc3)o2)=NC1c1ccc(Cl)cc1Cl` (stereo unspecified), for which the growth in the experiment with SR leukemia was 37.9%; in the experiment with OVCAR-8 ovarian it was 54.2%; in the experiment on OVCAR-5 ovarian, 89%; with OVCAR-4 ovarian, 52.7%; in the experiment with SK-OV-3 ovarian, 90.3%; in the experiment with IGROV1 ovarian, 43.9%. Moreover, the growth is 67.1% in the experiment with HS 578T breast; 54.6% with NCI/ADR-RES ovarian; 47.4% in the experiment with T-47D breast; 89.7% in the experiment with BT-549 breast; 69% with MDA-MB-435 melanoma; 66.2% with SW-620 colon. In addition, the results for the growth with MCF7 breast, in the experiment on HCT-116 colon and with HCC-2998 colon were 32%, 28.8% and 84.5%, respectively.
For the molecule `CCN(CC)CCOc1ccc(/C(=C(\C)c2ccc(F)c(OC)c2)c2ccc(Cl)cc2)cc1`, the growth was -22.2% (active) in the experiment on SR leukemia; 17.4% in the experiment with OVCAR-8 ovarian; 40.9% in the experiment on OVCAR-5 ovarian; 26.6% in the experiment on OVCAR-4 ovarian; 54% with SK-OV-3 ovarian; 29.7% with IGROV1 ovarian. Besides, the growth was 16.6% in the experiment on OVCAR-3 ovarian; 16% in the experiment on HS 578T breast; 39.8% with NCI/ADR-RES ovarian; 18.8% with T-47D breast; 59.7% with BT-549 breast; 15% in the experiment on MDA-MB-435 melanoma. Besides, the growth in the experiment with SW-620 colon was -7.8% (active); in the experiment with MCF7 breast, -3.59% (active); in the experiment with HCT-116 colon, 1.56% (active); with HCC-2998 colon, -33.2% (active); in the experiment with KM12 colon, -3.3% (active).
In the case of `CCC(O)(C(c1ccccc1)c1ccccn1)C(c1ccccc1)c1ccccn1` (stereo unspecified), the growth with SR leukemia is 83.8%; with OVCAR-8 ovarian, 106%; in the experiment with OVCAR-5 ovarian, 96.4%; in the experiment with OVCAR-4 ovarian, 107%; with SK-OV-3 ovarian, 94.8%; with IGROV1 ovarian, 101%. In addition, the growth in the experiment on OVCAR-3 ovarian is 102%; with HS 578T breast, 131%; with NCI/ADR-RES ovarian it was 109%; in the experiment on T-47D breast, 92.3%; in the experiment on MDA-MB-435 melanoma, 117%; in the experiment with SW-620 colon it was 120%. For the same molecule, the growth in the experiment on MCF7 breast is 101%; in the experiment on HCT-116 colon it was 99.4%; in the experiment with KM12 colon it was 106%.
